Screens: PubChem BioAssay, Broad Institute
The list is not random: actives were taken first. Their share in the collection is about 6.7%.
C diff HTS = C. difficile growth inhibitors, primary screen, HTS; Clostridium difficile clinical isolate growth, OD600, 24 h; stronger effect = lower value; growth activity, negative = inhibition, % at 16 µg/mL (by protocol); 86,000 tested, 0.25% active; AID 1259249, 2017;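 active = mean growth activity at or below -80% and every replicate also at or below -80%; inconclusive = mean at or below -80% but some replicate above -80%; inactive = mean growth activity above -80%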
T cruzi growth-1 = T. cruzi intracellular proliferation inhibitors, primary screen, cell-based, beta-gal Tulahuen parasites, NIH3T3 host, luminescence; inhibition, % at 8.34 µM; T. cruzi beta-gal in NIH3T3, GalScreen luminescence, 90 h; 77,000 tested, 5.9% active; AID 624255, 2012;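 active = mean inhibition above about 93%, with at least 55% of replicates each passing it, limit read from the data, passing the limit was not always enough; inconclusive = only one of those two conditions holds; inactive = neither condition holds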
Pf Dd2 inh = P. falciparum Dd2 growth inhibitors, primary screen, SYBR Green fluorescence, single dose replicates | activity change, % at 10 µM | 72 h; stronger effect = lower value | 94,000 tested, 2.3% active; in the data active = activity change below about -80%; inconclusive = no clear call, values can overlap the other calls
T cruzi growth-2 = T. cruzi intracellular proliferation inhibitors, confirmation, cell-based, NIH3T3 host, beta-gal parasite, luminescence, cherry-pick | shares compounds with T cruzi growth-1 | T. cruzi beta-gal in NIH3T3, GalScreen luminescence, 90 h | inhibition, % at 8.35 µM | 5,600 tested, 72% active;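 active = mean replicate inhibition above about 95% and at least 55% of replicates individually reaching it, limit read from the data; inconclusive = only one of the two criteria is met; inactive = neither criterion is met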
T cruzi growth-3 = inhibitors of intracellular T. cruzi replication, confirmation, NIH3T3 host cells, beta-gal parasites, cherry-pick, set 2 | shares compounds with T cruzi growth-1 | T. cruzi beta-gal in NIH3T3, GalScreen luminescence, 90 h | inhibition, % at 2.09 µM | 5,600 tested, 21% active;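 active = mean inhibition above about 95%, with at least 55% of replicates also reaching it, limit read from the data; inconclusive = meets just one of the two conditions; inactive = meets neither condition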
3T3 cytotox = cytotoxicity in mouse NIH/3T3 fibroblasts, confirmation, cytotoxicity control for T. cruzi proliferation inhibitor project, cell-based, cherry-pick, single point; cytotoxicity (signal decrease), % at 8.35 µM; AID 651742, 2012; 5,600 tested, 14% active; NIH/3T3 viability, CellTiter-Glo ATP luminescence, 90 h; shares compounds with T cruzi growth-1;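 active = mean signal decrease across replicates above about 35% based on untreated-well scatter, with enough replicates individually passing, limit read from the data; inconclusive = no rule stated though some were filed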
NIH3T3 tox 2 = NIH/3T3 fibroblast cytotoxicity, confirmation, cytotoxicity control, cell-based, cherry-pick, single point, set 2 | inhibition, % at 24.9 µM | NIH/3T3 viability, CellTiter-Glo ATP luminescence, 90 h | AID 651744, 2012 | shares compounds with T cruzi growth-1 | 5,600 tested, 56% active;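 active = mean loss of cell viability signal at or above a set limit, and enough replicates individually reaching it; inconclusive = meets only the mean limit or only the replicate share; inactive = meets neither condition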
Each line names hits and unclear results; the compound was inactive in the other large screens (follow-up assays come after a bar, where shown).

C[C@@H]1CN([C@H](C)CO)C(=O)CCCn2cc(nn2)CO[C@@H]1CN(C)Cc1cccnc1	none
Cc1cc(C(=O)Nc2cccc3c2O[C@@H](CN(C)CC2CC2)[C@@H](C)CN([C@H](C)CO)C3=O)n(C)n1	none
O=C(C[C@H]1CC[C@@H](NC(=O)NC2CCCCC2)[C@H](CO)O1)NCc1ccccc1	none
COc1ccc(S(=O)(=O)N2C[C@@H](O)COC[C@@H]3O[C@H](CC(=O)NCc4ccc(Cl)c(Cl)c4)CC[C@H]32)cc1	T cruzi growth-1 143 | T cruzi growth-2 110 | T cruzi growth-3 inactive | 3T3 cytotox inconclusive | NIH3T3 tox 2 33
CCCC(=O)Nc1ccc2c(c1)C(=O)N(C)C[C@@H](OC)[C@@H](C)CN(CC1CCCC1)[C@@H](C)CO2	none (no result: C diff HTS)
C[C@H]1CN([C@@H](C)CO)C(=O)Cc2cc(NC(=O)CCCCCC(=O)Nc3ccccc3N)ccc2O[C@H]1CN(C)Cc1ccc2c(c1)OCO2	T cruzi growth-1 inconclusive, Pf Dd2 inh -88 | T cruzi growth-2 inactive | T cruzi growth-3 inactive | 3T3 cytotox inactive | NIH3T3 tox 2 inactive
COc1ccc(NC(=O)N(C)C[C@H]2Oc3ccc(NS(=O)(=O)c4ccc(OC)cc4)cc3CC(=O)N([C@H](C)CO)C[C@H]2C)cc1	none
COc1ccccc1S(=O)(=O)N(C)C[C@@H]1Oc2cc(C#CCC3CCCC3)ccc2S(=O)(=O)N([C@H](C)CO)C[C@@H]1C	none (no result: T cruzi growth-1)
CCS(=O)(=O)NCC[C@H]1CC[C@H](NC(=O)C2CCCCC2)[C@@H](CO)O1	none
C[C@@H]1CN([C@@H](C)CO)C(=O)Cc2cc(NC(=O)CCCCCC(=O)Nc3ccccc3N)ccc2O[C@H]1CN(C)Cc1ccccc1	none
CC(C)NC(=O)N1[C@H](C#N)[C@@H](c2ccc(C#CC3CC3)cc2)[C@@H]1CO	T cruzi growth-1 inconclusive | T cruzi growth-2 108.7 | T cruzi growth-3 inactive | 3T3 cytotox inactive | NIH3T3 tox 2 inactive
C[C@@H]1CN([C@@H](C)CO)C(=O)c2cc(C#CCc3ccccc3)cnc2O[C@H]1CN(C)CC1CCOCC1	none
Cc1ccc(-c2ccc([C@@H]3[C@@H](CO)N4CCCCN(C(=O)c5ccc(F)cc5)C[C@@H]34)cc2)cc1	T cruzi growth-1 106.6 | T cruzi growth-2 101.0 | T cruzi growth-3 inactive | 3T3 cytotox inactive | NIH3T3 tox 2 56.7
C[C@@H]1CN([C@@H](C)CO)S(=O)(=O)c2ccc(C#Cc3cccnc3)cc2O[C@H]1CN(C)C(=O)Nc1ccc2c(c1)OCO2	none
C[C@@H]1CCCCO[C@@H](CN(C)S(=O)(=O)c2cccs2)[C@H](C)CN([C@@H](C)CO)C(=O)c2cc(NC(=O)Nc3ccc(C(F)(F)F)cc3)ccc2O1	T cruzi growth-1 100 | T cruzi growth-2 105 | T cruzi growth-3 114 | 3T3 cytotox inactive | NIH3T3 tox 2 inactive
COc1ccccc1-c1ccc([C@@H]2[C@@H](C#N)N(C(=O)C3CCCC3)[C@@H]2CO)cc1	none (no result: T cruzi growth-1)
C[C@@H]1CCCCO[C@H](CN(C)C(=O)c2ccncc2)[C@@H](C)CN([C@@H](C)CO)C(=O)c2cc(NC(=O)c3ccncc3)ccc2O1	T cruzi growth-1 101 | T cruzi growth-2 inactive | T cruzi growth-3 inactive | 3T3 cytotox inactive | NIH3T3 tox 2 inactive
C[C@@H]1CN([C@H](C)CO)C(=O)c2cc(NS(=O)(=O)c3ccccc3)ccc2O[C@@H](C)CCCCO[C@@H]1CN(C)Cc1ccncc1	none
C[C@H](CO)N1C[C@H](C)[C@H](CN(C)C(=O)Nc2ccc(C(F)(F)F)cc2)OCCCC[C@H](C)Oc2ccc(NC(=O)Nc3ccc(F)cc3)cc2C1=O	T cruzi growth-1 inconclusive
C[C@H]1CN([C@@H](C)CO)S(=O)(=O)c2ccc(C#Cc3ccncc3)cc2O[C@@H]1CN(C)C	none
CC(=O)N1CCCCN2[C@H](C1)[C@H](c1ccc(-c3cccc(C(=O)N(C)C)c3)cc1)[C@@H]2CO	none
O=C(NC1CCCC1)N1CCCCN2[C@H](C1)[C@H](c1ccc(/C=C/c3ccccc3)cc1)[C@@H]2CO	T cruzi growth-1 104 | T cruzi growth-2 104 | T cruzi growth-3 inactive | 3T3 cytotox inactive | NIH3T3 tox 2 105
CCNC(=O)C[C@H]1CC[C@@H]2[C@H](COc3ccc(NC(=O)Nc4ccc(C)cc4)cc3C(=O)N2C)O1	none
Cc1cccc(S(=O)(=O)N2CC[C@@H]3[C@H]2c2cc(-c4cccc(C#N)c4)ccc2N(C)[C@H]3CO)c1	none
C[C@H](CO)N1C[C@H](C)[C@H](CN(C)C(=O)C2CCCCC2)Oc2ncc(C#Cc3ccccc3F)cc2C1=O	none (no result: T cruzi growth-1)
C[C@H]1CN([C@@H](C)CO)C(=O)c2cccc(NS(C)(=O)=O)c2O[C@H]1CN(C)S(=O)(=O)c1ccccc1	none
CCCNC(=O)N1[C@H](C#N)[C@@H](c2ccc(C#Cc3cccc(F)c3)cc2)[C@@H]1CO	T cruzi growth-1 100.4 | T cruzi growth-2 102.0 | T cruzi growth-3 inactive | 3T3 cytotox inactive | NIH3T3 tox 2 inactive
C[C@H](CO)N1C[C@H](C)[C@@H](CN(C)C(=O)c2cccc(F)c2)Oc2cc(C#CC3CCCC3)ccc2S1(=O)=O	T cruzi growth-1 122 (no result: C diff HTS) | T cruzi growth-2 102 | T cruzi growth-3 113 | 3T3 cytotox inactive | NIH3T3 tox 2 105
C[C@H]1CN([C@@H](C)CO)C(=O)c2cccc(NC(=O)c3nc4ccccc4s3)c2O[C@@H]1CN(C)Cc1ccc(C(=O)Nc2ccccc2N)cc1	T cruzi growth-1 106, Pf Dd2 inh -89 (no result: C diff HTS) | T cruzi growth-2 107 | T cruzi growth-3 inactive | 3T3 cytotox inactive | NIH3T3 tox 2 inconclusive
C[C@@H]1CN([C@H](C)CO)C(=O)Cc2cc(NC(=O)Cc3cn(C)c4ccccc34)ccc2O[C@H]1CN(C)Cc1ccc(C(F)(F)F)cc1	T cruzi growth-1 100.0 | T cruzi growth-2 104.8 | T cruzi growth-3 inactive | 3T3 cytotox inconclusive | NIH3T3 tox 2 71.2
COc1ccc(NC(=O)N2CCCCN3[C@H](CO)[C@@H](c4ccc(-c5ccccc5C)cc4)[C@@H]3C2)cc1	none
